Experimental findings from ChEMBL document CHEMBL2218924, “A broad activity screen in support of a chemogenomic map for kinase signalling research and drug discovery” (Biochem J, 2013) are described below.

For test [1], the target named is T1, Ephrin type-A receptor 3 (Homo sapiens) (UniProt P29320).
T1 sequence (whole entry): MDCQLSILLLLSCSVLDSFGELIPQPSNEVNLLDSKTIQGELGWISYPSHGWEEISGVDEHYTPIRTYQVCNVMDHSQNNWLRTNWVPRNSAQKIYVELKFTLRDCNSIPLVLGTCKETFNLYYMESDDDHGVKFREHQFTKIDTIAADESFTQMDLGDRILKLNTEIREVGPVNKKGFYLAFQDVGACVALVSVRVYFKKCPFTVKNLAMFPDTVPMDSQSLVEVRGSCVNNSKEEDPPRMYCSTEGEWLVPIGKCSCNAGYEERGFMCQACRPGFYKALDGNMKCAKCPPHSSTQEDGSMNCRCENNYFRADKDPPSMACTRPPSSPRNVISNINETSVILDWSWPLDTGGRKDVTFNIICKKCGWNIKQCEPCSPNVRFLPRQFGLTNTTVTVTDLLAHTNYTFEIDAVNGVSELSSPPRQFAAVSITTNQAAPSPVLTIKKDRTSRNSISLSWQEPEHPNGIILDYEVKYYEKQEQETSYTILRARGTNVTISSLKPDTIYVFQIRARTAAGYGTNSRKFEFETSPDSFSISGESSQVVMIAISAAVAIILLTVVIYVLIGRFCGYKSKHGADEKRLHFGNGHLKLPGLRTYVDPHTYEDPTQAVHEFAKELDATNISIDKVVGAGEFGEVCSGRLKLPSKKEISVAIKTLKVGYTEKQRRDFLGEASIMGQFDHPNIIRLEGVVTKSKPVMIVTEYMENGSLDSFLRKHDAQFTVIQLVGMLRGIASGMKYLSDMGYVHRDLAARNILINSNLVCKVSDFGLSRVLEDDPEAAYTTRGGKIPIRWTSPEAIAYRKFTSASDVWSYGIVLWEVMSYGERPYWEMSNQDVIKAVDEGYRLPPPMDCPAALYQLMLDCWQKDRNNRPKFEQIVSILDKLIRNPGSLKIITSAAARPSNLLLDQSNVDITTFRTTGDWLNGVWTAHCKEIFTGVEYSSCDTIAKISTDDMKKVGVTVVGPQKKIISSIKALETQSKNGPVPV
The conditions noted are these: at 10 µM.

In test [2] the target is Ephrin type-A receptor 4 (Homo sapiens) (UniProt P54764). As to conditions: at 1 µM.
For test [3] the target is unchanged. The conditions noted are these: at 10 µM.
Test [4] addresses Ephrin type-A receptor 5 (Homo sapiens) (UniProt P54756). As to conditions: at 1 µM.
The target is the same in test [5]. As to conditions: at 10 µM.
In test [6] the target is Ephrin type-A receptor 7 (Homo sapiens) (UniProt Q15375). As to conditions: at 1 µM.
For test [7] the target is unchanged. The conditions noted are these: at 10 µM.
For test [8], the target named is T2, Ephrin type-A receptor 8 (Homo sapiens) (UniProt P29322).
T2 sequence (whole entry): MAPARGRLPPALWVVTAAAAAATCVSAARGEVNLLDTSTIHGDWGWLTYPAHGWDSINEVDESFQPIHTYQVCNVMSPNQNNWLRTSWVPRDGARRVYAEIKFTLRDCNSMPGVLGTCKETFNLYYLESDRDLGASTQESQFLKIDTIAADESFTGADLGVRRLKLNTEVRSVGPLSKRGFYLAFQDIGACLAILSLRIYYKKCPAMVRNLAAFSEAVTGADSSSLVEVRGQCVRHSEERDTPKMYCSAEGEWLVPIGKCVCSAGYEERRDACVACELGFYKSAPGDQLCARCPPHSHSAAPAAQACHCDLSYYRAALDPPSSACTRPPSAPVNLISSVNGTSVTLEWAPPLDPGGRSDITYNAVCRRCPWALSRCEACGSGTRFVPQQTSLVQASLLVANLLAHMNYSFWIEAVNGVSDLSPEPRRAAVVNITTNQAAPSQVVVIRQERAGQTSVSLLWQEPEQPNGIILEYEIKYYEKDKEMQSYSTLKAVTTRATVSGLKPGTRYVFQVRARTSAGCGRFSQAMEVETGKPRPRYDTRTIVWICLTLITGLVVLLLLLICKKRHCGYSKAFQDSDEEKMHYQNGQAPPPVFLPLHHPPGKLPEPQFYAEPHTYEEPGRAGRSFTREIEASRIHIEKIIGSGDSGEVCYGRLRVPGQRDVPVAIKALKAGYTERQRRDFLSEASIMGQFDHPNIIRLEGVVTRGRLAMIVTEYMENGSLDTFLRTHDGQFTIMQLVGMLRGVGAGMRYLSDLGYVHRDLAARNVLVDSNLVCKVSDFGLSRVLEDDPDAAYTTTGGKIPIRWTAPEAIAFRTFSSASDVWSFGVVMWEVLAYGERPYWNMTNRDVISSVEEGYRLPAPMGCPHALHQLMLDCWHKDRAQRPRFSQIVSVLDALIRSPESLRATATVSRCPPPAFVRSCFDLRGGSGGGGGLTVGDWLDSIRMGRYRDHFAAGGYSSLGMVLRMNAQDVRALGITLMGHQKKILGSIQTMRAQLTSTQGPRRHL
As to conditions: at 1 µM.

Test [9] has as its target T2, Ephrin type-A receptor 8 (Homo sapiens). As to conditions: at 10 µM.
The target in test [10] is T3, Ephrin type-B receptor 1 (Homo sapiens) (UniProt P54762).
T3 sequence (whole entry): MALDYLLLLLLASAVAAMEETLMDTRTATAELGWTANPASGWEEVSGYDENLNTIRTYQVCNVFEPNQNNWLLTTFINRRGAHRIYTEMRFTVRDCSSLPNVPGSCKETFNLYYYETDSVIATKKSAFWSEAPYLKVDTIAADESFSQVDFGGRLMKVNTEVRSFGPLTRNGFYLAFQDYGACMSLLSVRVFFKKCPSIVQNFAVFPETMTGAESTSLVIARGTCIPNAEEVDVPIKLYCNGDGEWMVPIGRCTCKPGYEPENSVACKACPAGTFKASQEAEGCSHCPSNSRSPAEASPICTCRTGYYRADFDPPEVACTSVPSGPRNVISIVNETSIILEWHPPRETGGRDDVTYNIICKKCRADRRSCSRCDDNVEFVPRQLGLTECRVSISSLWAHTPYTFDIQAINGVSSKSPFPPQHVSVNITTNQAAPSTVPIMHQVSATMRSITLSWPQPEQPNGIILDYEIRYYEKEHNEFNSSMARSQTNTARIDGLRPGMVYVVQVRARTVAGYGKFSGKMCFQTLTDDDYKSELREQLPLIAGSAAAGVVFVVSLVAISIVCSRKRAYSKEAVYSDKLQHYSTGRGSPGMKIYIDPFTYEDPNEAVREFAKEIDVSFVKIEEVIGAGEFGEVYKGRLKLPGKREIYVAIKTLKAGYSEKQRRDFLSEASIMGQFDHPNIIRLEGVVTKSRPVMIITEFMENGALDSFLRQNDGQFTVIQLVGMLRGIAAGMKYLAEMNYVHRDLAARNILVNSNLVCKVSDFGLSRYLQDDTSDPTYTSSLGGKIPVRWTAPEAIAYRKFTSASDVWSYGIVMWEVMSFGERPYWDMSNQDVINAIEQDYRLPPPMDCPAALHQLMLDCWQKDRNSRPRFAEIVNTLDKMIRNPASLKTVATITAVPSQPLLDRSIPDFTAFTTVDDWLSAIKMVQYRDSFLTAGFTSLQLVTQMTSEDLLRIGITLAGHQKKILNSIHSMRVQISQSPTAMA
As to conditions: at 1 µM.

Chain of Ephrin type-A receptor 5 (Homo sapiens) (P54756 whole entry): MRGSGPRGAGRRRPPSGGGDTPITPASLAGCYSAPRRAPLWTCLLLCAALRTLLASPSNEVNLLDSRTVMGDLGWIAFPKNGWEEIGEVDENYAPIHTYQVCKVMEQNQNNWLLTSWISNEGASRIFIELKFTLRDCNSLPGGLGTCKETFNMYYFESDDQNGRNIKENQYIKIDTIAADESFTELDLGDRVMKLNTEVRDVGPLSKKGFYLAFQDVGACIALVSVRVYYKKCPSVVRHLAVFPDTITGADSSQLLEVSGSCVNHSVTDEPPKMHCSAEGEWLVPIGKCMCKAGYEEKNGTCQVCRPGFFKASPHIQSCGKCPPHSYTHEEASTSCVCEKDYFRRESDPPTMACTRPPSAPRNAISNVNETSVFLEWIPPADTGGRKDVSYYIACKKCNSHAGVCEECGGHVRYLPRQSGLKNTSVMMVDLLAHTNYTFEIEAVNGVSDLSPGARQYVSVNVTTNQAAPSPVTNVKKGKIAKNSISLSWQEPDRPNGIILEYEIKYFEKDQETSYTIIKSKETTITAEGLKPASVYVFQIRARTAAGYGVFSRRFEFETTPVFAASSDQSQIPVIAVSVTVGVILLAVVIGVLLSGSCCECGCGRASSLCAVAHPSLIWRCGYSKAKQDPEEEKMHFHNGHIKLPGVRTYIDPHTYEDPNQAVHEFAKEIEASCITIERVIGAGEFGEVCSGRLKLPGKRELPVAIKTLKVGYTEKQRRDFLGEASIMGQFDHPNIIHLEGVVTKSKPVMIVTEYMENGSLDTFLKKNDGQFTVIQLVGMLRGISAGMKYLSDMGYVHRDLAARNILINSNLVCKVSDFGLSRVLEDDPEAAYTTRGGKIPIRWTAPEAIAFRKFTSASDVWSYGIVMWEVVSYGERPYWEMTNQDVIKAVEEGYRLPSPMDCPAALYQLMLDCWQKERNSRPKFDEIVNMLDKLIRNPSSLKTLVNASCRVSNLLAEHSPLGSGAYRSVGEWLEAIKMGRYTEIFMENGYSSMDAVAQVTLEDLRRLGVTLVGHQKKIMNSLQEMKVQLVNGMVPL
Chain of Ephrin type-A receptor 7 (Homo sapiens) (Q15375 28-998 limits assumed): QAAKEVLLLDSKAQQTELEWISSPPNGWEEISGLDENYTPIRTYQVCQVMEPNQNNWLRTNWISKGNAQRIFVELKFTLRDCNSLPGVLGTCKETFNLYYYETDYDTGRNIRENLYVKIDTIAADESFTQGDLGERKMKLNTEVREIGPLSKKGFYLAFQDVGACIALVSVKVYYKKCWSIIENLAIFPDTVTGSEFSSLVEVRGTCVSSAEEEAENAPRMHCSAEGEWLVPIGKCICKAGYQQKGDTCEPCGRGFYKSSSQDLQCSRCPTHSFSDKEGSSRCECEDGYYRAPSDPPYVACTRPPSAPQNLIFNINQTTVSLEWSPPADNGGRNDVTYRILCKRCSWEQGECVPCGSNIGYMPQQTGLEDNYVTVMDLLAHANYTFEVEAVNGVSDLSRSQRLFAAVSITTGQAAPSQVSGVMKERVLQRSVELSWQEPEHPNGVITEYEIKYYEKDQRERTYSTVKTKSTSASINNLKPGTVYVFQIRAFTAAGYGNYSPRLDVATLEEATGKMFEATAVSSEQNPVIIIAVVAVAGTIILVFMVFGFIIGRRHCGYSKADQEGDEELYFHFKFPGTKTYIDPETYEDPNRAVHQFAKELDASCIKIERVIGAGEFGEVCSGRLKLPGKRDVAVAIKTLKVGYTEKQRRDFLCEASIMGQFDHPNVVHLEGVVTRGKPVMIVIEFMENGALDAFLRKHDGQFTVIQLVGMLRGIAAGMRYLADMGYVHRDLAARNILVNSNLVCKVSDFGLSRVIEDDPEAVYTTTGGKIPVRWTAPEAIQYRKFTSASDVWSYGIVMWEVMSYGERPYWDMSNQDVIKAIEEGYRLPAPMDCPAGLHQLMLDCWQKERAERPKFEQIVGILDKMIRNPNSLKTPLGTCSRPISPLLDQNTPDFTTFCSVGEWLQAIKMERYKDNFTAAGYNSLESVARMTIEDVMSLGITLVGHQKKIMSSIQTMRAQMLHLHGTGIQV
Chain of Ephrin type-A receptor 4 (Homo sapiens) (P54764 whole entry): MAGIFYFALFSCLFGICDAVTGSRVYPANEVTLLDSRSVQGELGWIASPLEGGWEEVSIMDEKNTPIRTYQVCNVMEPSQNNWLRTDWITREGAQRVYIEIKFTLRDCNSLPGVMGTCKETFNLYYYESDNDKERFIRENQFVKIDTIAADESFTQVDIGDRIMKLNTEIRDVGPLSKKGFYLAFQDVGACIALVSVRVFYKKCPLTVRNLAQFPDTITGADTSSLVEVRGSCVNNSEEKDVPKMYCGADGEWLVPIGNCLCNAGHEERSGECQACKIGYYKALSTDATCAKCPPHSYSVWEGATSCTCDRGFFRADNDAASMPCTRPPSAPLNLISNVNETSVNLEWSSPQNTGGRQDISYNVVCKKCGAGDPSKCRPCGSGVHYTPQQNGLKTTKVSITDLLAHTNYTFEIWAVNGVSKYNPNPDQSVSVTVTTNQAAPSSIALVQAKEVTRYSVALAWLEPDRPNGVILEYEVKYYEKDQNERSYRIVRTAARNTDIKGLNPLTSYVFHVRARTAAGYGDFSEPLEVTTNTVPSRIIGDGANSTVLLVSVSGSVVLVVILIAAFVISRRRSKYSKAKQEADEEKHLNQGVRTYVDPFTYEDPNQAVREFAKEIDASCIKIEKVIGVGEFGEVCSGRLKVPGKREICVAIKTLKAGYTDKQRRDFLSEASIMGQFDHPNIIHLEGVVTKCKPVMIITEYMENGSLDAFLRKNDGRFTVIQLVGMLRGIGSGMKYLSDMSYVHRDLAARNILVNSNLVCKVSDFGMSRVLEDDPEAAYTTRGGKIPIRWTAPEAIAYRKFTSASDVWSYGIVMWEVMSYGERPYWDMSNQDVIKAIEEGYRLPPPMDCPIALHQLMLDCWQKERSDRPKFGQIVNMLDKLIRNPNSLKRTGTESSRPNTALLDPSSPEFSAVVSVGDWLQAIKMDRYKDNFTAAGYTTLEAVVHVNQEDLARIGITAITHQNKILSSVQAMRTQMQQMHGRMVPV

In general, residual activity refers to the share of the control activity or signal that is left under treatment. A low value points to a large loss of activity. As for `Nc1cccc(-c2cc3c(Oc4cccc(O)c4)ncnc3[nH]2)c1`, the residual activity in [1] was 0%; in test [2], 48%; in test [3] it was 4%; in test [4] it was 24%; in [5] it was 2%; in [6], 64%. Also, the residual activity in [7] turned out to be 15%; in test [8] it was 30%; in [9], 6%; in test [10], 7%.
